PMC8769072, “Proteome‐scale mapping of binding sites in the unstructured regions of the human proteome” (Molecular Systems Biology, 2022)

Biological target: PEX14 16-84, O75381
Sequence (O75381 16-84): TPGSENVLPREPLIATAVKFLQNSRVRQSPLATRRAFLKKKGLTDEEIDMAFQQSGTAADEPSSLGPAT

Selected by phage display, active:
SEQYDSLLRQMWERMD [GTPBP1, O00178] confidence 2
HKLTEREWAEEWKHLN [CBFA2T3, O75081] confidence 3
AWIRDYSSGGSSRTLD [TNKS1BP1, Q9C0C2] confidence 2
VHDAVVNDNLETIWLL [BCORL1, Q5H9F3] confidence 3
DDLSVEWDAMGGKVQD [FSD1, Q9BTV5] confidence 4
EMGDWQEVWDENTGAY [FNBP4, Q8N3X1] confidence 3
ELEDEWQEVMGRFEGD [NFKBIL1, Q9UBC1] confidence 4
HGRYAEALEQHWQELQ [TONSL, Q96HA7] confidence 4
DSLQDSWATAAGTSRI [CPEB2, Q7Z5Q1] confidence 3
TPLWEETMLKAWQHYL [WDFY4, Q6ZS81] confidence 2
EWYEEHAREQEQQRQL [TPCN1, Q9ULQ1] confidence 2
EDVKRHSSASFENVWL [IRS1, P35568] confidence 3
SSGGGSVTLDPLEHAW [SOWAHC, Q53LP3] confidence 3
DWSSQYSMVAGAGREN [LENG8, Q96PV6] confidence 3
TELQQLWKEVTSAHTA [FOXP1, Q9H334] confidence 3
QLWHHDYLLGHLDDEG [TTC31, Q49AM3] confidence 2
STATSPDGGTTFEHLW [TP73, O15350] confidence 3
SWLASYLADADALPSA [CAMTA1, Q9Y6Y1] confidence 3
SPASWERLLAYGWSHA [MIR1-1HG, Q9H1L0] confidence 3
SENESLWKEVSELRAK [HSF2, Q03933] confidence 3
WSLELEDQERHFLQQA [NUP62, P37198] confidence 2

Biological target: NEDD4 890-928, P46934
Sequence (P46934 890-928): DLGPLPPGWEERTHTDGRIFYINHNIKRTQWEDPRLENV

Selected by phage display, active:
DLHHTPGYPTPPPYPF [C11orf53, Q8IXP5] confidence 3
KPPPYLRNLSSDDANV [UBE2L6, O14933] confidence 2
RAQPPDYTFPSGSGAH [PI4K2A, Q9BTU6] confidence 2
RDPEPPEPPTYRAQGV [BSN, Q9UPA5] confidence 3
GKMSREPPPPYVTPAT [ESS2, Q96DF8] confidence 4
MDQNNSLPPYAQGLAS [TBP, P20226] confidence 2
LEDVSKPPAYAYPATP [TNRC18, O15417] confidence 3
RNSPPPYGFHLSPEEM [RHBDD1, Q8TEB9] confidence 2
KVVDIPTYEEAVSFPV [TMEM61, Q8N0U2] confidence 2
NNPVLNDLPQYMPPDF [STPG4, Q8N801] confidence 3
LAGPESPPPPYSRLSP [SMAD6, O43541] confidence 3
HLPQAPPYTDAPPAYS [DAZAP2, Q15038] confidence 3
YLEDLPPPPEYELAPS [GRSF1, Q12849] confidence 2
VSNQPPKYTQPSLPSQ [ATN1, P54259] confidence 3
SVVIPPPDYLEALSMG [BAIAP2L1, Q9UHR4] confidence 4
LALSDPGLEPPVYVPP [JCAD, Q9P266] confidence 3
SWNPPEYDGGAQISNY [TTN, Q8WZ42] confidence 2

Biological target: YAP1 169-207, P46937
Sequence (P46937 169-207): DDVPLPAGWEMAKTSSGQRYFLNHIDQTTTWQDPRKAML

Selected by phage display, active:
DLHHTPGYPTPPPYPF [C11orf53, Q8IXP5] confidence 3
GKMSREPPPPYVTPAT [ESS2, Q96DF8] confidence 4
VSNQPPKYTQPSLPSQ [ATN1, P54259] confidence 2
SVVIPPPDYLEALSMG [BAIAP2L1, Q9UHR4] confidence 3

Biological target: OXSR1 434-527, O95747
Sequence (O95747 434-527): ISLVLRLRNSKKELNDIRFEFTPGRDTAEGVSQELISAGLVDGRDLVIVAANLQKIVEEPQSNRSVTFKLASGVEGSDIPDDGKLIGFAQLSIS

Selected by phage display, active:
DSVPSNTNRFQVSVIN [SLC12A1, Q13621] confidence 4
SEEAKGRFRVNFVDPA [SLC12A2, P55011] confidence 2
SPAPTSRFSITHVSDS confidence 2
SEEGKPQLVGRFQVTS [WNK4, Q96J92] confidence 4
MPTNFTVVPVEAHADG [SLC12A7, Q9Y666] confidence 2
DATLASGRFTISTLLS [SLC12A3, P55017] confidence 2
NWNEWKTGRFLILQTE [DNAH2, Q9P225] confidence 3
TKVGRFQVTTTANKVG [WNK1, Q9H4A3] confidence 4
RFEVAPAPEPASGAQK [PIK3R6, Q5UE93] confidence 3
TPTPAPFSRFTVSPAP confidence 3
FSRFSVSPALETPGPP [LMTK3, Q96Q04] confidence 2

Biological target: PDCD6IP 360-702, Q8WUM4
Sequence (Q8WUM4 360-702): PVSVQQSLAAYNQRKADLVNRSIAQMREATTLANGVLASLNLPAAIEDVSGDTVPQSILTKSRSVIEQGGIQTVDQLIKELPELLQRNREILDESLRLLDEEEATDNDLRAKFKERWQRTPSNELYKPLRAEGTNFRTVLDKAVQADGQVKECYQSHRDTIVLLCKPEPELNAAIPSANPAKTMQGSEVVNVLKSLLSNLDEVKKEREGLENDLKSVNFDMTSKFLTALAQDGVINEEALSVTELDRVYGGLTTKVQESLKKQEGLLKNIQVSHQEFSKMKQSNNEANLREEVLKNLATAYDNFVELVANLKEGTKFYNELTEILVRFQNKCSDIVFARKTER

Selected by phage display, active:
FYLYPDLSRLSDPQVW [SLC6A11, P48066] confidence 3
YPSLTNLKAQADTARA [UVSSA, Q2YD98] confidence 2
YPQDSLAQIKAVYANL [TSHZ1, Q6ZSZ6] confidence 2
LGRDLYPNLAEERSRW [MCC, P23508] confidence 3
LYPSTSSLLTNHQHEG [STAM, Q92783] confidence 3
WYPSLATMQESLRVKQ [GADD45GIP1, Q8TAE8] confidence 3
LYPPLINLWEGDSEKD [LRRN1, Q6UXK5] confidence 4
GLYPQLAVPDAFNSSR [DHX34, Q14147] confidence 2
FRVYPELPKPSISSNN [CEACAM5, P06731] confidence 3
DMPFDELLALYGYEAS [MIER2, Q8N344] confidence 2
YKLYPGLSSYHERVGN [SH3YL1, Q96HL8] confidence 3
VVEGPWTLAALYPALP [GDPD4, Q6W3E5] confidence 3
